Experimental data published in PubChem BioAssay (NCI).
About 83,000 compounds went through this panel and 20% of them were active in at least one assay; those are over-represented in the sample as a whole.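 Cell lines were cultured in 96-well plates, exposed to a single compound concentration, and assessed for percent growth 48 hours later.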 A number with no mark means an inactive call. Calls of active or inactive are those of the source. The calls were made as follows: active = growth percent below 10; inactive = the rest.

How the values were obtained:
Assay in all cases: NCI-60 one-dose screen, 48 h (100 = growth as untreated, 0 = no growth, -100 = all killed)
Conditions in all cases: 10 µM unless noted
T-47D breast = system: T-47D breast
BT-549 breast = system: BT-549 breast
MDA-MB-435 melanoma = system: MDA-MB-435 melanoma
SW-620 colon = system: SW-620 colon
MCF7 breast = system: MCF7 breast
HCT-116 colon = system: HCT-116 colon
KM12 colon = system: KM12 colon
HCC-2998 colon = system: HCC-2998 colon

Row | SMILES | growth (T-47D breast) | growth (BT-549 breast) | growth (MDA-MB-435 melanoma) | growth (SW-620 colon) | growth (MCF7 breast) | growth (HCT-116 colon) | growth (KM12 colon) | growth (HCC-2998 colon)
1 | Cc1nnc(-c2cc3c(ccc4ccccc43)oc2=O)c2cn(-c3ccc(Cl)cc3)nc12 | 76.2% | 105% | 107% | 99.3% | 80.1% | 85.6% | 94.4% | 
2 | CC(=O)OCC(=O)[C@@]1(O)[C@H](C)C[C@H]2[C@@H]3C=C(C)C4=Cc5c(cnn5-c5ccc(F)cc5)C[C@]4(C)[C@H]3[C@@H](O)C[C@@]21C | 42.9% | 54.8% | 23.3% | -70.3% (active) | 18.9% | 15.7% | -46.7% (active) | -35.3% (active)
3 | CCOC(=O)C1C(=O)C(=O)N(C(C)C)C1C(=O)OCC (stereo not given) | 105% | 119% | 104% | 103% | 99.8% | 110% | 98.9% | 
4 | CCCCCCCCCCCCc1ccc([N+](CC)(CC)CC)cc1 | 18.6% | 30.2% | 13.9% | 58.8% | 27.9% | 41.8% | 25.6% | 
5 | O=Nc1c(-c2c(O)[nH]c3cc(Br)ccc23)[nH]c2ccccc12 | -31.1% (active) | 40% | 31.4% | -92.5% (active) | -40% (active) | -67.3% (active) | -89.9% (active) | 
6 | CCCCCCCCC/C(=N\NC(=O)c1ccncc1)c1ccc(O)c(O)c1O | 33.7% | 38.8% | 53% | 43.1% | 21.4% | 26.7% | 22.4% | 
7 | Cc1ccc(NC(=O)CCl)cc1Cl | 90.2% | 76.7% | 90.9% | 95.5% | 87.5% | 106% | 111% | 115%
8 | CCc1c(C)c2ccc(OCC(=O)N=Nc3c(O)[nH]c4ccccc34)c(C)c2oc1=O | -53.3% (active) | 11.3% | 0.887% (active) | -29.2% (active) | -4.72% (active) | -7.72% (active) | -23.4% (active) | -2.02% (active)
9 | O=C(OCC1CC2(Cl)C(Cl)=C(Cl)C1(Cl)C2(Cl)Cl)C1C(C(=O)OCC2CC3(Cl)C(Cl)=C(Cl)C2(Cl)C3(Cl)Cl)C2(Cl)C(Cl)=C(Cl)C1(Cl)C2(Cl)Cl (stereo not given) | 105% | 97.5% | 106% | 107% | 96.9% | 101% | 101% | 
10 | CCCCCCCCc1ccc(CCC(N)(CO)CO)cc1 | 34% | 73.5% | -43.6% (active) | -83.8% (active) | -69% (active) | -69.8% (active) | -66.5% (active) | -85.6% (active)
11 | CC1C(=O)CCCC1=O | 96.1% | 104% | 105% | 113% |  | 113% | 113% | 109%
12 | CCCCCCCCC(=O)Nc1ccc(O)cc1 | 88.7% | 80.5% | 98.3% | 103% |  | 101% | 90.9% | 
13 | CNc1nc2ncn(C)c2c(=O)[nH]1 | 91.4% | 88.7% | 94.6% | 95.7% |  | 100% | 86.8% | 90.7%
14 | c1ccc(Nc2ccccn2)cc1 | 101% | 98.8% | 112% | 110% |  | 103% | 104% | 114%
15 | CC(=O)Nc1nc(C)c(C(=O)N/N=C/c2cccs2)s1 | 67.8% | 120% | 111% | 94.2% | 75.7% |  | 116% | 114%
16 | O=C1Nc2ccccc2/C1=C/c1cn(CC(O)Cn2cc(/C=C3\C(=O)Nc4ccccc43)c3ccccc32)c2ccccc12 (stereo not given) | -46.1% (active) | -55.3% (active) | -87.6% (active) | -60.4% (active) |  | -64.2% (active) |  | -16.9% (active)
17 | COc1ccc2sc(-n3nc4nc5n(c(=O)c4c3N)-c3ccccc3Sc3ccccc3-5)nc2c1 | 29.2% | 73.2% | 79.5% | 95.6% |  | 65.7% | 81.4% | 93.6%
18 | COc1ccc(Cn2cc3c(c2-c2ccc(O)cc2)CCc2cnoc2-3)cc1 | 50% | 44.4% | -39.4% (active) | 22.5% |  | 11.1% | 11.8% | -21.1% (active)
19 | CCCCCC(=C/c1ccccc1)/C=N/N=C(N)N | -34.3% (active) | 46.6% | -80% (active) |  | -69.6% (active) | -56.6% (active) |  | 
20 | COc1ccc2oc(=O)cc(CN3C(=O)S/C(=C\c4ccc(Cl)cc4)C3=O)c2c1 | 86.6% | 91.5% | 105% | 108% |  | 84.8% | 96.1% | 104%
21 | Oc1ccc2ccccc2c1/C=N\Nc1ccccn1 | 7.06% (active) | 22.2% | 25.1% |  | 2.43% (active) | 1.72% (active) | 29.7% | 21%
22 | CCCCCCCCCCCCCCCC[n+]1cccc(C#N)c1 | 49.2% | 90.3% | 73.3% | 35.6% |  | 24% | 44.4% | 65.2%
23 | COC(=O)C(N)CC(C)C (stereo not given) | 92% | 97.9% | 106% | 103% |  | 93.5% | 93.8% | 111%
24 | CCCCN(CCCC)CCCNc1c2c(nc3ccc(Cl)cc13)CCCC2 | 95.7% | 108% | 103% | 82.3% | 89.6% | 57.6% | 99.7% | 
25 | CCCCCCCCCc1cc[n+](CC(=O)c2ccc([N+](=O)[O-])cc2)cc1 | 22.2% | 15.2% | -20.8% (active) |  | -41.3% (active) | -34.5% (active) | -31.5% (active) | -76.3% (active)
26 | CCCCS(=O)(=O)c1cc(Nc2ccc(O)c3c2C(=O)c2ccccc2C3=O)ccc1C | 75.6% | 91.6% | -85.7% (active) | 103% |  | 78.7% | 73.4% | 67%

Row | SMILES | growth (T-47D breast) | growth (BT-549 breast) | growth (MDA-MB-435 melanoma) | growth (SW-620 colon) | growth (MCF7 breast) | growth (HCT-116 colon) | growth (KM12 colon) | growth (HCC-2998 colon)
27 | O=C(/C=C/c1ccc(Br)cc1)c1ccccc1 | 74.8% | 95.8% | 87.6% | 65.6% |  | 61.6% | 39.6% | 99.4%
28 | O=C1C(=O)c2ccccc2C(O)=C1CCCc1ccc(C2CCCC2)cc1 | 59.8% | 40.3% | 42% | 24.3% |  | 16.6% | 27.6% | 36.7%
29 | O=C(/C=C1\C(=O)N(Cc2ccc([N+](=O)[O-])cc2)c2ccccc21)c1ccc(OCCN2CCCC2)cc1 | 56.3% | 81.5% | 48.2% | 18.7% |  | 12.2% | 90.1% | 101%
30 | Clc1ccc(I)c2ccccc12 | 96.8% | 94.6% | 108% | 107% |  | 97.4% | 110% | 107%
31 | COc1cc2cc3cc4cc(OC)c(OC)cc4c(C)[n+]3cc2cc1OC (tested in a mixture with another compound) | 91.7% | 85.5% | 71% | 83.2% | 67.6% |  | 80.4% | 102%
32 | COc1ccccc1CNCCCN1C(=O)c2ccc3c4c(ccc(c24)C1=O)C(=O)N(CCCNCc1ccccc1OC)C3=O | -22.9% (active) | -71.6% (active) | -79.3% (active) |  | -63.9% (active) | -60.5% (active) | -79% (active) | -94.7% (active)
33 | N/C(=N\O)c1ccncc1 | 102% | 98.3% | 100% | 105% |  | 102% | 102% | 95.8%
34 | COc1ccc(Oc2[nH]n(C3=Nc4ccccc4Sc4ccccc43)c(=O)c2C#N)cc1 | 92.8% | 98.2% | 101% |  | 101% | 93.5% | 104% | 103%
35 | CCOC(=O)CNS(=O)(=O)CC(=O)c1ccccc1 | 91.9% | 86.4% | 99.7% | 110% |  | 103% | 108% | 92.2%
36 | CN(C)CCOC(=O)C(C)(C)C | 103% | 112% | 104% | 91.6% |  | 103% | 106% | 110%
37 | COc1ccc(NC(=O)/C=C(C)/C=C/C=C(C)/C=C/C2=C(C)CCCC2(C)C)cc1 | 17.8% | 96.2% | 95.7% | 69.3% | 73.7% |  | 88.9% | 97.9%
38 | Cc1ccc(C(=O)NN)cc1 | 109% | 98.8% | 109% |  | 99.7% | 100% |  | 
39 | CC(=O)CCS(=O)c1ccccc1 (stereo not given) | 100% | 119% | 111% | 98% |  | 102% | 97.9% | 91.7%
40 | N#CC1=C(N2CCOCC2)NC2c3ccccc3Sc3ccccc3N2C1=N (stereo not given) | 85.8% | 97.2% | 107% |  | 98.4% | 97.2% | 110% | 104%
41 | COc1ccc(/C=C2\SC(=O)N(Cc3cc(=O)oc4ccc(OC)cc34)C2=O)cc1 | 63.1% | 77.4% | 100% | 106% |  | 82.8% | 88.9% | 95.4%
42 | COC(=O)c1c[n+]([O-])ccc1OC | 114% | 111% | 102% | 109% |  | 113% | 111% | 104%
43 | CCOP1(=O)CC(C)=C(Cl)C(P(=O)(O)O)C1 (stereo not given) | 98.6% | 97.4% | 107% | 110% | 109% |  | 105% | 94.4%
44 | COc1cc(/C=C/C(=O)c2ccc(F)cc2)ccc1OCCCCOc1cc2c(cc1OC)C(=O)N1CCCC1C=N2 (stereo not given) | 1.74% (active) | -49.9% (active) | -71% (active) | -59% (active) | -19.5% (active) |  | -64.1% (active) | -87.5% (active)
45 | COc1cc2c(/C=C3\C(=O)Nc4ccc(Br)cc43)c(Cl)n(C)c2cc1C | 64.4% | 35.1% | 7.32% (active) | 31.9% |  | 5.1% (active) | -21.5% (active) | -39.4% (active)
46 | Nc1cc(N)c2nc(NCCc3ccc(Cl)c(Cl)c3)cnc2c1 | -27.2% (active) | 96.6% | -50% (active) | 51.3% |  | -42.5% (active) | 35.6% | 44.7%
47 | COc1ccccc1Cn1cc2c(c1)-c1oncc1CC2 | 52% | 67.4% | -53.7% (active) | 27% |  | 9.05% (active) |  | -43.1% (active)
48 | CSc1nc(N)n2nccc2n1 | 102% | 99.6% | 98.3% | 97.9% |  | 99.2% | 114% | 100%
49 | CCNc1nnc(COc2ccc(CNC(=O)CCCC/C=C/C(C)C)cc2OC)o1 | 81% | 102% | 104% | 110% |  | 87.2% | 98.2% | 103%
50 | Oc1ccc(CN(Cc2ccc(C(F)(F)F)cc2)Cc2ccc(O)c3ncccc23)c2cccnc12 | 20.2% | 32.9% | 31.4% | 18.1% |  | 18% | 18.8% | 34.1%
51 | Cc1nc(N)sc1C(=O)NCCO | 106% |  | 128% | 109% | 98.2% | 99.6% | 102% | 168%
52 | COC(=O)c1cc(O)c2cc3c(cc2c1-c1cc(OC)c(OC)c(OC)c1)OCO3 | 25.9% |  | 2.84% (active) | 17.8% | 21.9% | 20.8% |  | 52.3%
